PubChem BioAssay (NCI)
About 83,000 compounds went through this panel and 20% of them were active in at least one assay; those are over-represented in the sample as a whole.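 Results are percent growth after 48 hours of single-concentration exposure. 100 means growth as in untreated cells, lower positive values show inhibition; negative values down to -100 show cell death.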 Activity calls are given as the source filed them. How the source made its calls: active means growth percent below 10; inactive means the rest.

System: HL-60(TB) leukemia
Assay: NCI-60 one-dose screen, 48 h (100 = growth as untreated, 0 = no growth, -100 = all killed)
Settings: 10 µM unless noted

| Structure (SMILES) | growth |
| --- | --- |
| O=C1CCC/C=C\C[C@H]2C=C(Cl)C(=O)/C2=C/C[C@H](CCCCC(F)(F)F)OC(=O)CCC/C=C\C[C@H]2C=C(Cl)C(=O)/C2=C/C[C@H](CCCCC(F)(F)F)O1 | -16.5% [7.5 µM] (active) |
| O=C1/C(=C/c2ccc(Cl)cc2)CN(Cc2cn(CCCNc3ccnc4cc(Cl)ccc34)nn2)C/C1=C\c1ccc(Cl)cc1 | -46.7% (active) |
| O=c1c2cc(F)ccc2sc2c(NCCN3CCOCC3)nc3ccccc3c12 | 65.3% (inactive) |
